A selection: hits, their analogues and other compounds. The true share with any hit is near 2.9%.
SNCA viab count: reduces viability of HEK-293 SNCA reporter cells; HEK-293-SNCA-luc viability, GF-AFC fluorescence, 24 h; Potency, µM (highest dose often 57.1 µM), for inactives: top-dose activity change, negative = cytotoxicity, most hits filed as cytotoxic; 150,000 tested, 0.12% active; AID 1671193;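 note: potency is the fitted concentration of half-maximal effect; 0% = DMSO-treated cells and -100% = medium-only wells without cells; nearly all actives have a fitted effect of over 30% in size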
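HEK-293-SNCA-luc cells (1500/well) plated 24 h, then exposed 24 h to a dilution series; GF-AFC added 30 min at 37C, fluorescence 405/540 nm; normalised to medium-only and DMSO wells, Hill fit.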
KDM5B inhibitor: KDM5B demethylase inhibition. Q9UGL1. KDM5B demethylase, FDH-coupled NADH fluorescence (FDH is formaldehyde dehydrogenase). Potency, µM (series often up to 57.7 µM), actives largely listed as inhibitors. 220,000 tested, 2.6% active; note: potency is the fitted concentration of half-maximal effect; 0% is about no effect; nearly all actives have a fitted effect of over 70% in size
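KDM5BΔAP (200 nM final) in 50 mM HEPES pH 7.5, 0.01% Tween-20 was preincubated 10 min at RT with compound over a concentration range. Substrate mix (H3K4me3 12.5 µM, α-KG 25 µM, Fe²⁺, ascorbate, NAD⁺, FDH) was added, and NADH fluorescence change over 30 min gave dose-response curves.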
IP6K1 inh: IP6K1 kinase inhibition. IP6K1 kinase, ADP-Glo luminescence, 2 h; hits give low values. activity change, % (series mostly up to about 58 µM). 140,000 tested, 0.81% active. AID 1645851; in the data active = activity change below about -25%; note: % is set by controls: 0 for no effect and ±100 for the full control effect
Target sequence (Q92551 whole entry, looked up): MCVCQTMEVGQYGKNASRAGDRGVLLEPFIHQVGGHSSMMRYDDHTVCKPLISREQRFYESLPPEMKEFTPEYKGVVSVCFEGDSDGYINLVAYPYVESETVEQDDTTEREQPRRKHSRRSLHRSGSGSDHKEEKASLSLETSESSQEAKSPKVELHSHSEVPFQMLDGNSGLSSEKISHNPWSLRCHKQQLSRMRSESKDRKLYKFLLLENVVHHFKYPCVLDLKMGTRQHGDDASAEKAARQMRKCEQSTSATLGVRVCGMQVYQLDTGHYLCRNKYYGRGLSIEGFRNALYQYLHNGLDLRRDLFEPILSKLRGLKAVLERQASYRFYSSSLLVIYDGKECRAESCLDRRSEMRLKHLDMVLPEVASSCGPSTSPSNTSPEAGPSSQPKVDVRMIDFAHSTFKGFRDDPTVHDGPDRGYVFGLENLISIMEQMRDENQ
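ADP-Glo luminescence measures ADP made by human IP6K1 during a 2 h RT reaction with ATP/IP6 (mix at 1.3 mM/130 uM); top library doses 57.5 and 19.1 uM final.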
SNCA expr inh: SNCA gene expression inhibition; HEK-293 SNCA-luciferase knock-in, luminescence, 24 h; Potency, µM (doses to about 57.2 µM), inactives show at the top dose activity change, negative = inhibition, most hits filed as inhibitors; 140,000 tested, 0.17% active;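 note: potency is the fitted concentration of half-maximal effect; plate controls were DMSO cells for no effect and cell-free wells for full effect; nearly all actives have a fitted effect of over 45% in size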
The depositor's hits bear a star; i = inactive; ? = inconclusive; / = not tested or not shown; [ ] = dose if it differs, or a comment. Unless noted, calls come from the whole dose curve; as a rule, active = well fitted curve in the direction sought with a large enough effect; inconclusive = small, poorly fitted or top-dose-only effect, or another doubt; inactive = no such curve, though single readings can be large; an effect the other way counts as inactive or inconclusive.

SMILES	SNCA viab count	KDM5B inhibitor	IP6K1 inh	SNCA expr inh
O=C(N[C@H]1CO[C@H]2[C@@H]1OC[C@@H]2Nc1nccc(-c2cccs2)n1)c1ccc(C(F)(F)F)cc1	-2.6%	?	-1.5	?
CCCn1c(C)cnc1C1CCN(C(=O)Nc2ccccc2OCC)C1 (stereo not drawn)	4.2%	/	12.7	10.6%
CC(C)n1cnnc1-c1nn(C)c2c1CN(C(=O)c1n[nH]c3ccccc13)CC2	-9.4%	i	-17.4	-1.0%
O=[N+]([O-])c1ccc(/C=N/O)cc1	/	i	/	/
COCCN1Cc2[nH]nc(-c3ccc(OC)c(OC)c3)c2CC1=O	-1.2%[87.6 µM]	?	-7.0	12.5%[87.6 µM]
OC[C@@H]1O[C@H](CNC2CCOCC2)[C@H](N2CCN(c3ccccn3)CC2)[C@@H]1O	3.4%	?	0.5	9.0%
COC(=O)CNC(=O)c1cc(-c2ccccc2OC)c2nncn2n1	-10.4%	i	2.3	44.4%
COc1cccc(NC(=O)C2(C)CCCc3cnc(N(C)C)nc32)c1 (stereo not drawn)	-15.4%[87.6 µM]	39.8µM*	5.4	?
CC(C)CCC(C)NC(=O)Cc1coc(-c2ccccc2)n1 (stereo not drawn)	/	i	/	/
Cc1oc(-c2ccc3ccccc3c2)nc1CN1CCNC(=O)C1	25.5%	28.2µM*	-16.2	140.4%
Cc1nc(CCC(=O)NCc2cc(Cl)cc3c(C)c(-c4ccccc4)[nH]c23)n[nH]1	-1.1%	25.1µM*	-14.2	20.3%
Cn1nccc1C(O)c1cc2n(n1)CCN(C/C=C/c1ccccc1)C2 (stereo not drawn)	9.4%	31.6µM*	25.9	6.6%
Cc1ccc([S+](=O)([O-])c2nnn3c2nc(NCc2ccncc2)c2ccccc23)cc1C	11.6%	89.1µM*	29.1	46.4%
O=C(Nc1ccc(F)c(F)c1)c1cc2n(n1)CC(c1ccc(Br)cc1)OC2 (stereo not drawn)	16.3%	?	-5.8	6.3%
O=C(Cc1cccc2ccccc12)NCc1ccccn1	/	i	/	/
CCn1ccc(C(=O)N2CCC3(CC2)c2[nH]c4ccc(OC)cc4c2CCN3C)n1	1.2%[12.5 µM]	22.4µM*	3.6	20.6%
Cc1ccc2oc(=O)n(CCNC(=O)Nc3ccc(F)cc3)c2c1	/	i	/	/
Cc1ccc(NC(=O)c2cc3c(N4CCSCC4)nc(C)cn3n2)c(C)c1	2.5%	31.6µM*	-16.7	30.6%
O=C(c1cc(-c2cccs2)[nH]n1)N1CCc2c(nc3cc(-c4ccccc4)[nH]n3c2=O)C1	2.6%	31.6µM*	36.7	-5.3%
Cc1ccccc1OCC(=O)Nc1cc(C(F)(F)F)ccc1N1CCOCC1	/	i	/	/
COc1ccccc1-c1cnc(NCc2ccccc2)c2c1CCO2	-0.1%[87.6 µM]	35.5µM*	-22.0	127.4%[87.6 µM]
Cc1ccc(CN2CCCCCCNC(=O)[C@@H]3C[C@@H](C(=O)NCCc4cnc[nH]4)C[C@@H]32)o1	-3.7%	?	13.1	3.2%
Cn1nc(C2CC2)cc1NC(=O)c1ccc(Cl)nc1	4.6%[87.6 µM]	/	12.5	-11.0%[87.6 µM]
COc1cccc(-c2nc(N3CCOCC3)cc3c2CN(Cc2ccccc2)C3=O)c1OC	-2.4%	31.6µM*	7.7	-1.8%
O=C(N[C@H](Cc1ccccn1)C1CC(O)C1)c1cccc2c1NCCC2 (stereo partly drawn)	7.1%	31.6µM*	-4.4	28.9%
SMILES	SNCA viab count	KDM5B inhibitor	IP6K1 inh	SNCA expr inh
CCc1ccccc1NC(=O)CC1CC2CCC1C2 (stereo not drawn)	/	i	/	/
COCCN1C(=O)c2ccccc2C(C(=O)Nc2ccc(OC)cc2)C12CCCC2 (stereo not drawn)	-5.8%	15.8µM*	9.3	11.1%
CC(C)n1cnnc1-c1nn(C)c2c1CN(C(=O)Cc1c[nH]c3ccccc13)CC2	5.5%	20µM*	-6.5	5.6%
CN(C)C(=O)c1cc(C(C)(C)C)c2cccn2n1	3.5%[87.6 µM]	i	-9.3	211.8%[87.6 µM]
CNC(=O)CN(C)c1nc(-c2ccncc2)nc2ccccc12	/	i	/	/
Cc1cc(C(=O)CSc2ccc(Cl)cc2)c(C)[nH]1	/	i	/	/
CCn1ncc(C(=O)N[C@@H]2CN(c3ncccn3)C[C@H]2CN(C)C)c1C	-2.0%	25.1µM*	11.8	-8.7%
C=CCNC(=O)C(NC(=O)c1cccs1)C1CCN(C(=O)c2ccc(F)cc2)CC1 (stereo not drawn)	3.0%	28.2µM*	12.3	-20.0%
CN(C)c1cccc(NC(=O)Cc2c[nH]c3ncc(-c4cnn(C)c4)cc23)c1	-24.6%[87.6 µM]	?	-13.5	14.3%[87.6 µM]
O=C(CCc1ccccc1)N1CCNc2cnc(Nc3cccc(C(F)(F)F)c3)nc2C1	-6.7%	25.1µM*	-6.2	-17.8%
CCc1nc2nccc(-c3cccc(OC)c3)n2n1	1.1%	25.1µM*	-1.1	0.4%
